Source: PubChem BioAssay
TDP1 block – blocks human tyrosyl-DNA phosphodiesterase 1; 350,000 tested, 0.28% active; Potency, µM (doses to about 130 µM), for the others: at the top dose activity change, negative = inhibition, usual class: inhibitors; recombinant TDP1, AlphaScreen DNA substrate cleavage; Q9NUW8; further: on the % scale 0 is the no-effect control and ±100 the full control effect; nearly all actives have a fitted effect of over 40% in size
Target sequence (Q9NUW8 whole entry, looked up): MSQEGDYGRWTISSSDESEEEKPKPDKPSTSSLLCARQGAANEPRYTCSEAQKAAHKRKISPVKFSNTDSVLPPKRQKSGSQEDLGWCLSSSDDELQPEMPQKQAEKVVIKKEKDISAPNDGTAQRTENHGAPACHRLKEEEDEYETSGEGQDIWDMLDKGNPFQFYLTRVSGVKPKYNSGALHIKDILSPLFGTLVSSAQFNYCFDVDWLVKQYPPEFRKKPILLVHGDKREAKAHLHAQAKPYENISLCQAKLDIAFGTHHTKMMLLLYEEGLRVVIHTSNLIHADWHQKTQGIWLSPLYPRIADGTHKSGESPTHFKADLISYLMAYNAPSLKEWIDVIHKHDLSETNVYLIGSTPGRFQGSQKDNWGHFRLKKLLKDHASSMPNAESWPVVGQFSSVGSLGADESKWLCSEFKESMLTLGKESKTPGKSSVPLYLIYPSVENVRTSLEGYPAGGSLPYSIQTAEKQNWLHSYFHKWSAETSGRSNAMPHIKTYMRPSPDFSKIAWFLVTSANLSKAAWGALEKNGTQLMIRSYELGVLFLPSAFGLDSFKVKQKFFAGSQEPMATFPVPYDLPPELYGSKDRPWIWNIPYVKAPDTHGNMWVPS
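Signal: AlphaScreen proximity between streptavidin donor and anti-FITC acceptor beads on intact substrate. Reaction: Tdp1 1 nM, substrate 15 nM final, 5 min RT after 15 min compound preincubation.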
ClpP mod – qHTS Assay for Activators of ClpP | ATP-dependent Clp protease proteolytic subunit (Bacillus subtilis (strain 168)), P80244 | purified B. subtilis ClpP, FRET peptide cleavage, 20 min | Potency, µM (titrated, usually from 57.5 µM), for the others: top-dose activity change, negative = active | 340,000 tested, 1.9% active; active means well fitted falling curve with a large enough effect; inconclusive means small, poorly fitted or top-dose-only effect; inactive means no such curve, though single readings can be large or run the other way; further: the source files actives as falling curves though it sought activators and does not explain the sign; nearly all actives have a fitted effect of over 65% in size
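FRET quenching reversal measured ClpP activation: 10 microg/mL B. subtilis ClpP at pH 8 with the FRET-FV decapeptide, read at 430 nm after 320 nm excitation. The 20-min minus 0-min signal was scaled between DMSO/no-enzyme wells and ADEP (5.8 microM final).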
TDP1 cell noCPT – qHTS for Inhibitors of human tyrosyl-DNA phosphodiesterase 1 (TDP1): qHTS in cells in absence of CPT; DT40 Tdp1-/- hTDP1 cells, no CPT, ATP luminescence, 48 h; 420,000 tested, 15% active; Potency, µM (doses to about 46.2 µM), for inactives: at the highest dose activity change, negative = growth inhibition, most hits filed as inhibitors; further: on the % scale 0 is the no-effect control and ±100 the full control effect; nearly all actives have a fitted effect of over 55% in size
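Growth of hTDP1-complemented DT40 Tdp1-knockout cells is measured by ATP luminescence after at least 48 hr compound exposure at 37 °C, with DMSO substituting for the 20 nM CPT used in the parallel screen.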
TDP1 cell CPT – DT40-hTDP1 cell growth loss with CPT. chicken DT40 Tdp1-/-;hTDP1 cells + 20 nM CPT, ATP luminescence, 48 h. Potency, µM (doses to about 46.2 µM), inactives show at the top dose activity change, negative = growth inhibition, hits mostly inhibitors. 420,000 tested, 12% active. AID 686979; further: on the % scale 0 is the no-effect control and ±100 the full control effect; nearly all actives have a fitted effect of over 55% in size
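Chicken DT40 Tdp1-/- cells stably complemented with human TDP1 were seeded at 400 cells/well in medium containing 20 nM camptothecin, exposed to pin-transferred compounds, and grown at 37 °C for at least 48 hr. Viability was read as ATP luminescence.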
* marks the source's active call; other numbers are inactive results; ? = inconclusive; / = not tested or not shown; [ ] = another dose, or the depositor's remark. Shown are actives, neighbours in structure and some others; about 17% of the full set was active somewhere. Unless noted, the call rests on the fitted dose curve; in most records, active means well fitted curve in the direction sought with a large enough effect; inconclusive means small, poorly fitted or top-dose-only effect, or another doubt; inactive means no such curve, though single readings can be large; an effect the other way counts as inactive or inconclusive. Potency means the concentration at half of the fitted maximal effect.

SMILES	TDP1 block	ClpP mod	TDP1 cell noCPT	TDP1 cell CPT
Cc1nnc(NC(=O)c2cc(-c3ccco3)nc3ccccc23)s1	-8.6%	/	/	/
c1ccc(C[n+]2c(-c3ccccc3)csc2Nc2ccccc2)cc1	3.0%	?	?	10.3µM*
CC(C)[C@@H](CC(=O)N[C@@H]1CCNC[C@H]1C(=O)N[C@H](CC(=O)N[C@@H](CCC(=O)O)CC(=O)O)Cc1c[nH]c2ccccc12)NC(=O)C[C@H](Cc1ccccc1)NC(=O)[C@@H]1CNCC[C@H]1N	2.5%	/	/	/
COc1cc(OC)cc(C(=O)N[C@H](C(=O)NC2=NCCS2)C(C)C)c1	-0.2%	-2.0%	0.5%	-28.9%
CCOC(=O)N1CCN(C(=O)CSCC(=O)Nc2nc(-c3ccc(Cl)s3)cs2)CC1	1.2%	1.6%	18.4µM*	14.6µM*
CC(C)CN(CCCNC(=O)c1cc(-c2ccc(Br)s2)nc2ccccc12)CC(C)C	-0.9%	-11.8%	-25.9%	?
Cc1ccc(-c2nnc(SCC(=O)NCCC(C)C)nc2-c2ccc(C)cc2)cc1	7.9%	-1.5%	13µM*	5.8µM*
CCn1c(SCC(=O)N2CCN(c3ccccc3)CC2)nc2c(c1=O)SC(C)C2 (configuration not stated)	2.6%	1.5%	20.6µM*	?
CN(C)c1ccc(-c2ccnc3c2CC(C)(C(=O)NCc2cccs2)O3)cc1 (configuration not stated)	/	4.3%	13µM*	16.4µM*
Cc1nc2c(Cl)cccc2c2c1CC(CBr)O2 (configuration not stated)	/	-1.7%	?	14.6µM*
COC(=O)c1ccc(NC(=O)CSc2ncc3c(n2)-c2cc(Cl)ccc2N(Cc2ccccc2)S3(=O)=O)cc1	7.9%	?	20.6µM*	?
CC(C)[C@H](NS(=O)(=O)c1ccc(Cl)cc1)C(=O)OCC(=O)c1c(N)n(C)c(=O)n(C)c1=O	2.3%	1.4%	20.6µM*	?
CC(C)CCCN1C(Nc2ccccc2)=NC[C@@H]1Cc1ccccc1	/	-1.6%	16.4µM*	?
COc1ccccc1C1=NNC(=Nc2cccc(S(=O)(=O)N(C)C)c2)SC1	7.4%	-3.9%	?	?
CCC(=O)Nc1ccc(N/C(N)=N/c2nc(C)cc(C)n2)cc1	1.2%	-0.2%	14.6µM*	13µM*
COc1ccccc1NC(=O)C(C(C)C)N1C(=O)c2ccccc2C1=O (configuration not stated)	/	0.4%	3.2%	1.7%
CCN(CC)C(=O)C1CCCN(c2ccc([N+](=O)[O-])cc2[N+](=O)[O-])C1 (configuration not stated)	5.1%	0.8%	?	-15.4%
CCOC(=O)c1c(NC(=O)c2ccc(-n3cnnn3)cc2)sc2c1CCCC2	5.5%	-6.6%	16.4µM*	11.6µM*
O=C(c1cc(-c2ccc(Cl)cc2)n(-c2ccc(Cl)cc2)n1)N1CCOCC1	-2.0%	-0.3%	?	16.4µM*
Cc1ccc(-n2nc(C(=O)NCc3ccc(C)o3)c3c4ccccc4n(C)c3c2=O)cc1	5.3%	-3.6%	?	-29.2%
Cc1onc(-c2ccccc2)c1C(=O)OCC(=O)c1ccc[nH]1	/	0.4%	?	?
COc1ccc(CN(C)C(=O)Cn2cnc(C(=O)Nc3ccc(C)c(C)c3)n2)cc1OC	0.6%[56.1 µM]	0.4%	?	18.4µM*
O=C(Cc1cccc(NC(=O)C2CCN(C(=O)c3ccccc3)CC2)c1)Nc1cccc(C(=O)N2CCOCC2)c1	/	3.4%	-3.1%	14.8%
COC(=O)Cn1nc(-c2ccc(C)cc2)c2ccccc2c1=O	1.2%	/	?	-21.5%
CCCN1CCc2c(sc3nc(SCC)n(-c4ccc(OC)cc4)c(=O)c23)C1	/	/	13µM*	?
SMILES	TDP1 block	ClpP mod	TDP1 cell noCPT	TDP1 cell CPT
Nc1ccc(C(=O)Oc2ccccc2)c(O)c1	-5.3%[56.1 µM]	/	?	6.7%
O=C(NN=Cc1ccccc1O)c1cccc([N+](=O)[O-])c1	/	/	0.164µM*	0.82µM*
O=C(NCCCCc1ccccc1)c1nn(-c2ccccc2F)nc1CO	-2.3%	-3.0%	?	?
Cc1cccc(N2CCN(C(=O)c3oc(=O)c4ccccc4c3-c3ccccc3)CC2C)c1 (configuration not stated)	0.0%	-5.1%	?	?
Cc1cccc(N/C(N)=N/c2nc(C)cc(C)n2)c1	-2.0%	31.6µM*	16.4µM*	?
CCCCNC(=O)c1nn(-c2ccc(CC)cc2)nc1CO	0.0%	?	?	?
O=C(O)C1CCc2nc(NCc3ccccc3)nc(NCc3ccccc3)c2C1 (configuration not stated)	/	/	-10.5%	-20.0%
Cc1ccc(Cl)cc1NC(=O)C(C)n1nc(-c2ccccc2)ccc1=O (configuration not stated)	-2.3%	-8.1%	-19.8%	?
COc1ccc(-c2csc(NC(=O)CSCC(=O)Nc3cc(C)on3)n2)cc1	-0.5%	-1.2%	23.1µM*	?
COc1cccc(N2CCN(C(=O)c3nc(-c4ccc(Cl)cc4)n4c3CCCCC4)CC2)c1	13.7%	-0.7%	?	?
Cc1ccc(C)c(OCc2cc(C(=O)N3CCN(C4CCCCC4)CC3)no2)c1	/	-7.6%	?	?
COc1ccc(-c2cc([C@H]3[C@H]4C=CC[C@@H](C)[C@@H]4C(=O)N3Cc3ccccc3)ccc2F)cc1OC	0.0%	31.6µM*	13µM*	23.1µM*
COc1cc(C2c3cc4c(cc3OC(NCCc3ccccc3)C2C)OCO4)cc(OC)c1OC (configuration not stated)	/	-3.7%	0.82µM*	1.03µM*
COc1ccc(OC)c(NC(=O)C2CCN(S(=O)(=O)c3ccc4c(c3)CCCC(=O)N4)CC2)c1	4.2%	-0.1%	/	/
Cc1ccc(C(=O)NCc2ccccn2)cc1NC1=NC2CS(=O)(=O)CC2S1 (configuration not stated)	/	-0.8%	-4.8%	-1.7%
O=C(c1cncs1)N(Cc1cc2cc3c(cc2nc1N1CCOCC1)CCC3)CC1CCCO1 (configuration not stated)	/	/	-12.1%	-5.6%[9.04 µM]
COc1ccc(-n2c(C)cc(C(=O)COc3ccc(C)nc3[N+](=O)[O-])c2C)cc1	7.1%	3.4%	3.66µM*	5.17µM*
CCOC(=O)c1[nH]c2c(c1Cc1ccccc1)C(=O)CC(c1ccccc1)C2 (configuration not stated)	-2.1%[12.3 µM]	0.8%	20.6µM*	18.4µM*
CCOC(=O)c1ccc(NC2=CC(c3ccc(F)cc3)N(c3ccc(C(=O)OCC)cc3)C2=O)cc1 (configuration not stated)	4.5%	-3.3%	18.4µM*	16.4µM*
O=C(O)Cc1c[nH]c2ccccc12	/	-13.1%	4.1%	4.1%
CN(C)c1nc(C#N)nc(N2CCOCC2)n1	1.2%	-1.9%	?	?
O=[N+]([O-])c1ccc(O)c(-c2cc(C(F)(F)F)nc(-c3ccccc3)n2)c1	/	1.2%	0.651µM*	0.581µM*
CCOc1cc(NC(=O)c2ccco2)c(OCC)cc1NC(=O)c1ccco1	/	/	2.91µM*	-20.3%
